Experimental data published in PubChem BioAssay (NCATS).
Where “and” joins values, the source holds several entries; their conditions need not be identical. Identical values can stand only once. Inconclusive results are not listed. Calls of active or inactive are those of the source. The call rests on the fitted dose curve; in most records, active means well fitted inhibition curve with a large enough effect in the repeat runs; inconclusive means weak or mixed curves; inactive means no such curve, though single readings can be large or run the other way.

biological target: Cytochrome P450 2C9 (Homo sapiens) (UniProt P11712); experiment: Cytochrome P450 family 2 subfamily C member 9 (CYP2C9) small molecule antagonists: luciferase biochemical (cell-free) qHTS assay (AID 1645842); settings: P450-Glo CYP2C9 enzyme assay, luciferin luminescence; series mostly up to 57.4 µM; activity change, negative = inhibition: at the top concentration; further: nearly all actives have a fitted effect of over 55% in size
In short: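 Luminescence, after 20 min with luciferin detection reagent, reflected CYP2C9 turnover during a 1 h NADPH-driven reaction at 37C. Enzyme-substrate mix contained 0.4% bovine serum albumin and was preincubated with compound 10 min at room temperature.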
On the % scale 0 is the no-effect control and ±100 the full control effect; potency means the concentration at half of the fitted maximal effect.

Cytochrome P450 2C9 (Homo sapiens), sequence (P11712 whole entry, looked up): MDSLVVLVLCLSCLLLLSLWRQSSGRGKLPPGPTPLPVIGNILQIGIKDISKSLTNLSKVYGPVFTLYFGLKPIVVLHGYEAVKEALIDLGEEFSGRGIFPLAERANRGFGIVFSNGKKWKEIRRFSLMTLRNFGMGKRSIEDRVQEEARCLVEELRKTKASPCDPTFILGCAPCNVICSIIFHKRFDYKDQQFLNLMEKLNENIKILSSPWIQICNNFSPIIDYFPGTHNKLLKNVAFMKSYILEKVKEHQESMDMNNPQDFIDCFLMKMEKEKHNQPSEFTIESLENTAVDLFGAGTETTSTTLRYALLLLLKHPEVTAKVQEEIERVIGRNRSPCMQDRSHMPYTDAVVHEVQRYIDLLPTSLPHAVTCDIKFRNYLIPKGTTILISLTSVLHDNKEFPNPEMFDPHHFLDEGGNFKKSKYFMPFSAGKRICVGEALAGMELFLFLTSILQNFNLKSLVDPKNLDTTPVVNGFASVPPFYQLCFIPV

Which “activity change, negative = inhibition” value does the source give for CC1(C)OC[C@@H]2O[C@@]3(C(=O)O)OC(C)(C)O[C@H]3[C@@H]2O1 here?
Its value is 15% (inactive).

For COc1cc([C@H]2Oc3cc([C@H]4Oc5cc(O)cc(O)c5C(=O)[C@@H]4O)ccc3O[C@@H]2CO)ccc1O, which Potency is on record?
The Potency was 8.71 µM (active).

For CN1CCN(C2=Nc3ccccc3Sc3ccc(Cl)cc32)CC1, which “activity change, negative = inhibition” value is on record?
The value was -27.1% (inactive).

How did the Potency turn out when C/C=C/c1ccc(O)c(OC)c1 was run?
Its Potency is 2.19 µM (active).

With CCCCNc1ccc(C(=O)OCCOCCOCCOCCOCCOCCOCCOCCOCCOC)cc1 as the molecule, how does the Potency read?
Its Potency is 6.92 µM (active).

Nc1ccc(C(=O)NCC(=O)O)cc1 was tested. Which “activity change, negative = inhibition” value did it give?
Its value is 8.59% (inactive).

For CCN1CCN(C(=O)N[C@@H](C(=O)N[C@@H]2C(=O)N3C(C(=O)O)=C(CSc4nnnn4C)CS[C@H]23)c2ccc(O)cc2)C(=O)C1=O, which “activity change, negative = inhibition” value is on record?
The value was 0.597% (inactive).

For c1ccc(CC2=NCCN2)cc1, which “activity change, negative = inhibition” value is on record?
The value was 2.05% (inactive).

With O=C(O)Cc1csc(-c2ccc(Cl)cc2)n1 as the molecule, how does the “activity change, negative = inhibition” value read?
The value was -2.54% (inactive).

With CC(=O)Nc1ccc(OC(=O)c2ccccc2OC(C)=O)cc1 as the molecule, how does the “activity change, negative = inhibition” value read?
Its value is 7.9% (inactive).

With N[C@H](C(=O)O)[C@@H](O)c1ccc(O)c(O)c1 as the molecule, how does the “activity change, negative = inhibition” value read?
The value was 1.42% (inactive).

Which Potency does the source give for O=C(Nc1ncc([N+](=O)[O-])s1)c1cccs1 here?
The Potency was 9.77 µM (active).

With FC(F)(F)C(F)(F)C(F)(F)C(F)(F)C(F)(F)C(F)(F)C(F)(F)C(F)(F)Br as the molecule, how does the “activity change, negative = inhibition” value read?
The value was 15.5% (inactive).

For CN1CCc2cccc3c2[C@H]1Cc1ccc(O)c(O)c1-3, which “activity change, negative = inhibition” value is on record?
The value was -25.9% (inactive).

With Cc1cccc(C)c1NC(=O)c1ccccc1C(=O)O as the molecule, how does the “activity change, negative = inhibition” value read?
The value was 13.3% (inactive).

O=C(O)C(Cc1cc(I)c(O)c(I)c1)c1ccccc1 (centres undefined) was tested. Which Potency did it give?
Its Potency is 15.1 µM (active) and 11 µM (active).

For CN1CCN(CCC(=O)N2c3ccccc3Sc3ccc(C(F)(F)F)cc32)CC1, which “activity change, negative = inhibition” value is on record?
Its value is 13.8% (inactive).

Which “activity change, negative = inhibition” value does the source give for CCOc1ccccc1C(N)=O here?
Its value is 7.14% (inactive).

For O=[N+]([O-])c1ccc(/C=N\O)o1, which “activity change, negative = inhibition” value is on record?
The value was 1.01% (inactive).
